The sample as a whole holds a higher share of hits than the screen did.
L3MBTL1 inh: L3MBTL1 (human) inhibition. Q9Y468. AlphaScreen L3MBTL1–H3K9me1 peptide binding. Potency, µM (titrated, usually from 57.1 µM), for inactives: top-dose activity, negative = inhibition, actives largely listed as inhibitors. hit rate 0.66% among 230,000. AID 485360; further: nearly all actives have a fitted effect of over 60% in size
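Read-out is AlphaScreen signal from streptavidin donor and nickel chelate acceptor beads (10 ug/mL final each) bridging L3MBTL1 (50 nM) and biotinylated K9-monomethylated H3(1-15) peptide (75 nM), after 30 min compound exposure at room temperature.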
TDP1 block: inhibitors of human tyrosyl-DNA phosphodiesterase TDP1 | recombinant TDP1, AlphaScreen DNA substrate cleavage | AID 485290 | Q9NUW8 | hit rate 0.28% among 350,000 | Potency, µM (highest dose often 130 µM), inactives show top-dose activity change, negative = inhibition, hits mostly inhibitors; further: nearly all actives have a fitted effect of over 40% in size
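Steps: enzyme plus compound, 15 min RT; add biotin/phosphotyrosine-FITC oligonucleotide (15 nM final), react 5 min; add donor/acceptor beads (10 ug/ml final), 10 min; read AlphaScreen. Tdp1 at 1 nM final.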
APEX1 inh: blocks human APE1 abasic DNA cleavage; P27695; recombinant APE1, TAMRA/BHQ-2 abasic DNA cleavage fluorescence; Potency, µM (highest dose often 65.8 µM), without a hit: at the highest dose activity change, negative = inhibition, most hits filed as inhibitors; hit rate 0.35% among 350,000; AID 2517;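 further: plate controls were vehicle for no effect and reference inhibitor for full effect; nearly all actives have a fitted effect of over 55% in size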
Target sequence (P27695 whole entry, looked up): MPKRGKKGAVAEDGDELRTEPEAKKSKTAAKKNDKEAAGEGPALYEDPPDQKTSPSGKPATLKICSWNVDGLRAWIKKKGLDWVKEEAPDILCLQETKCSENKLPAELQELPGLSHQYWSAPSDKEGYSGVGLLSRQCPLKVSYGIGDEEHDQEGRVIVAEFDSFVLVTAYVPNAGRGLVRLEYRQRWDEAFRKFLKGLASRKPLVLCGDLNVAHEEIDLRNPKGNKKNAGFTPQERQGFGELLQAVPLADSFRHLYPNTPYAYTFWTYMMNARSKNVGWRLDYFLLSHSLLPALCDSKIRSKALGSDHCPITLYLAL
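Readout is kinetic fluorescence (ex 525, em 598 nm) from cleavage of 50 nM TAMRA/BHQ-2 THF abasic duplex by 0.75 nM APE1, compound added 15 min beforehand at RT.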
BLM inh: inhibitors of human Bloom syndrome helicase BLM | recombinant BLM DNA unwinding, fluorescence dequenching | hit rate 0.2% among 350,000 | Potency, µM (titrated, usually from 56.1 µM), for the others: at the top dose activity change, negative = inhibition, hits mostly inhibitors | AID 2528 | P54132;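 further: plate controls were vehicle for no effect and no enzyme for full effect; nearly all actives have a fitted effect of over 35% in size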
KDM4E inh: inhibitors of human JMJD2E histone demethylase; B2RXH2; JMJD2E catalytic domain, FDH-coupled NADH fluorescence (FDH is formaldehyde dehydrogenase); Potency, µM (titrated, usually from 57.1 µM), for the others: at the highest dose activity change, negative = inhibition, actives largely listed as inhibitors; hit rate 1.6% among 230,000; AID 2147; active means well fitted inhibition curve with a large enough effect, not every such curve was filed as active; inconclusive means small, poorly fitted or top-dose-only effect, or another doubt; inactive means no such curve, though single readings can be large or run the other way;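 further: 0% = wells with enzyme and -100% = buffer wells without enzyme; nearly all actives have a fitted effect of over 50% in size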
Target sequence (B2RXH2 1-337 limits assumed): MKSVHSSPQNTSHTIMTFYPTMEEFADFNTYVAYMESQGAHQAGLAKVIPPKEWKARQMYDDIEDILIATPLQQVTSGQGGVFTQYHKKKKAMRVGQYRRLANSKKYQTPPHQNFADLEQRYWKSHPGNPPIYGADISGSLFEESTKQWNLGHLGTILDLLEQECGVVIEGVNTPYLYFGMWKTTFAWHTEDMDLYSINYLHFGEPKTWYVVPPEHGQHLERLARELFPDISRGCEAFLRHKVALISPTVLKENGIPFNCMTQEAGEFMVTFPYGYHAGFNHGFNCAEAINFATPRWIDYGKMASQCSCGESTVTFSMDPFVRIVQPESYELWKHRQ
RECQ1 inh-1: inhibitors of human RECQ1 DNA helicase; P46063; RECQ1 DNA unwinding, red fluorescence kinetic read; Potency, µM (doses to about 57.3 µM), for inactives: top-dose activity, negative = inhibition, usual class: inhibitors; hit rate 0.54% among 240,000;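 further: plate controls were vehicle for no effect and no enzyme for full effect; nearly all actives have a fitted effect of over 30% in size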
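RECQ1T1 50 nM; forked duplex (20 bp + 30-nt ss tails) 200 nM, ATP 2 mM final; pH 8.0, 2 mM MgCl2, 2.5 ug/ml poly(dI-dC); 15 min compound preincubation; discontinuous kinetic read over 2 h at RT.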
RECQ1 conf: confirmation of human RECQ1 helicase inhibitors; shares compounds with RECQ1 inh-1; RECQ1 helicase DNA unwinding, fluorescence; Potency, µM (top dose mostly 229 µM), inactives show at the highest dose activity change, negative = inhibition, most hits filed as inhibitors; hit rate 28% among 610; AID 2708; further: nearly all actives have a fitted effect of over 45% in size
RECQ1 ADP FP: ADP displacement flagged in RECQ1 inhibitor counter-screen | shares compounds with RECQ1 inh-1 | Potency, µM (titrated, usually from 228 µM), inactives show at the highest dose activity change, negative = inhibition, most hits filed as inhibitors | hit rate 27% among 530 | ADP fluorescence polarization displacement counterscreen; further: nearly all actives have a fitted effect of over 45% in size
RECQ1 inh-2: RECQ1 helicase inhibition confirmed, round 2. shares compounds with RECQ1 inh-1. recombinant RECQ1 DNA unwinding, red fluorescence. AID 504841. Potency, µM (top dose mostly 119 µM), for inactives: at the highest dose activity, negative = inhibition, hits mostly inhibitors. hit rate 15% among 1,100; further: nearly all actives have a fitted effect of over 50% in size
* marks the source's active call; other numbers are inactive results; i = inactive; ? = inconclusive; · = not tested or not shown; ! = not active in a repeat; [ ] = another dose, or the depositor's remark. Unless noted, the call rests on the fitted dose curve; in most records, active means well fitted curve in the direction sought with a large enough effect; inconclusive means small, poorly fitted or top-dose-only effect, or another doubt; inactive means no such curve, though single readings can be large; an effect the other way counts as inactive or inconclusive. Unless noted, on the % scale 0 is the no-effect control and ±100 the full control effect; potency means the concentration at half of the fitted maximal effect.

SMILES | L3MBTL1 inh | TDP1 block | APEX1 inh | BLM inh | KDM4E inh | RECQ1 inh-1 | RECQ1 inh-2 | others
COc1ccc2c(c1)CC/C(=C\c1ccc(OC)c(Cn3nc(C)cc3C)c1)C2=O | · | · | -3% | -12% | -1% | 35µM* | ?
O=C(Cn1nc(C(=O)O)c2ccccc2c1=O)Nc1nc(-c2ccccc2)cs1 | 1% | -5% | -4% | -9% | 6% | i | · | RECQ1 conf=2%;RECQ1 ADP FP=7%
CO[C@H]1C[C@H](O[C@H]2[C@H](C)[C@@H](O[C@@H]3O[C@H](C)C[C@H](N(C)C)[C@H]3OC(C)=O)[C@@H](C)C[C@]3(CO3)C(=O)[C@H](C)[C@@H](OC(C)=O)[C@@H](C)[C@@H](C)OC(=O)[C@@H]2C)O[C@@H](C)[C@@H]1OC(C)=O | · | · | 2%[21 µM] | · | · | · | ·
O=C(CSc1ccc(-c2ccco2)nn1)NCCc1ccccc1 | · | 3% | ? | -26% | ? | 40µM* | -14%
N=C1S/C(=C\c2ccc(-c3ccccc3C(=O)O)o2)C(=O)N1c1ccc2c(c1)OCO2 | · | -8% | ? | -20% | 5.6µM* | -2% | · | RECQ1 conf=?;RECQ1 ADP FP=?
O=C1C(=O)C(c2cc(O)c(O)c(O)c2)Oc2cc(O)cc(O)c21 (centres undefined) | · | · | · | · | · | · | · | RECQ1 conf=1µM*
CC(O)c1c(-c2ccccc2)nn(C)c1Cl (centres undefined) | -7% | -3% | 22% | -1% | 1% | 40µM* | -9%
O=C(NCCCN1CCN(c2ccccc2)CC1)c1ccc2nc(CCc3ccccc3)oc2c1 | · | 8% | · | -3% | · | · | ·
CCOC(=O)c1c(C)[nH]c2cc(Br)c(O)cc12 | 1% | 3% | 8% | -1% | 0% | -7% | ·
COc1cccc(SCc2noc(C(=O)NC(C)C)c2C(=O)O)c1 | 6% | 4% | 1% | 0% | 0% | -1% | ·
O=C(O[C@H]1CN2CCC1CC2)N1CCc2ccccc2[C@@H]1c1ccccc1 | · | · | · | 4% | · | · | ·
O=C(Nc1ccc(NC(=O)c2cccs2)cc1)c1ccc(Br)o1 | · | · | ? | -18% | -15% | ? | ?
COc1ccc(N=C2NC(=O)/C(=C\C=C\c3ccco3)S2)cc1 | 32µM* | 3% | ? | 18µM* | ? | ? | ?
COc1ccc(CCn2c(=S)[nH]c3cc(C(=O)N4CCOCC4)ccc3c2=O)cc1OC | · | -3% | 17% | -6% | -5% | 35µM* | -48%
COCCCn1c(=O)/c(=C\c2ccccc2OC(F)F)s/c1=C(/C#N)C(=O)NC(C)C | -1% | 5% | 1% | -7% | 11% | ? | -13%
Cc1cc(O)c(C(c2cccc(F)c2)N2CCN(c3ccccc3)CC2)c(=O)n1Cc1ccco1 (centres undefined) | · | 3% | · | -6% | · | · | ·
COc1cc(Cl)c(C)cc1NC(=O)CC1Oc2ccccc2NC1=O (centres undefined) | · | 0% | · | -4% | · | · | ·
O=C1SC(SCc2ccccc2)=N/C1=C\c1ccc(C(=O)O)cc1 | ? | · | 1% | -6% | ? | 0% | ·
Cc1ccccc1CSc1nnc(NC(=O)Cc2cccs2)s1 | ? | 3% | ? | -21% | 3% | 40µM* | -29%
CC(C)(C)C(=O)OCC(=O)[C@H]1CC[C@H]2[C@@H]3CCC4=CC(=O)CC[C@]4(C)[C@H]3CC[C@]12C | · | · | 11% | · | · | · | ·
CN(C)CCCOc1c2ccccc2n(Cc2ccccc2)[n+]1[O-] | · | 6% | -1% | 4% | · | -10% | ·
CCN1/C(=C/c2ccc3ccccc3[n+]2CC)C=Cc2ccccc21 | · | 5% | -4% | -9% | 3% | ? | 50µM*
N#CN1CCC(NS(=O)(=O)c2ccc(F)cc2)CC1 | · | 0% | · | · | · | · | ·
CN(C)c1ccc(-c2nc(Nc3ccncc3)c3ccccc3n2)cc1 | · | 15% | 5% | -13% | ? | ? | ?
Cc1ccc(C(=O)Nc2nc(-c3ccccn3)cs2)o1 | ? | 12% | 2% | -4% | ? | 11% | ·
SMILES | L3MBTL1 inh | TDP1 block | APEX1 inh | BLM inh | KDM4E inh | RECQ1 inh-1 | RECQ1 inh-2 | others
Cc1ccc(S(=O)(=O)N2CCN(C(=O)c3cccc(-n4cccc4)c3)CC2)cc1 | ? | -21% | -75% | · | · | · | ·
COc1cccc(NC(=O)CC2S/C(=N\S(=O)(=O)c3ccccc3)N(c3ccccc3)C2=O)c1 (centres undefined) | -7% | 6% | 11% | -5% | -7% | 40µM* | -9%
Cc1cc(C)cc(OCC(=O)Nc2nonc2NC(=O)COc2cc(C)cc(C)c2)c1 | -3% | 2% | 4% | -4% | -2% | ? | -1%
Cc1oc(C)c2c(=O)ccc3c(c12)OC(N)=C(C#N)C3c1ccccc1Cl (centres undefined) | ? | 6% | 1% | ? | 18µM* | ? | -21%
CCC(C(=O)Nc1ccccc1OC)n1c(C(=O)OC)cc2ccsc21 (centres undefined) | -1% | 2% | -5% | -11% | 5% | 1.4µM* | -49% | RECQ1 conf=?;RECQ1 ADP FP=35%[91.9 µM]
COc1cccc(-n2c(SCc3ccccc3C)nc3c([nH]c4ccccc43)c2=O)c1 | · | 7% | · | -6% | · | · | ·
CC(C)(C)n1ncc2c(=O)n(Cc3cccc(C#N)c3)cnc21 | · | · | -6% | · | · | · | ·
Cc1noc(C)c1-c1cc(Nc2ccc(F)cc2)ncn1 | · | 7%[56.1 µM] | 2% | 1% | -1% | -8% | ·
CCOc1ccc(S(=O)(=O)Nc2nc3ccccc3nc2-n2ccc(=NC(=O)c3cccs3)cc2)cc1 | 2% | 5% | 0% | -6% | ? | -2% | ·
CCOC(=O)c1ccc(NC(=O)c2csnn2)cc1 | · | 1% | · | -4% | · | · | ·
O=C(Cn1cc(CN(Cc2ccccc2)Cc2ccccc2)nn1)Nc1cc(C(F)(F)F)ccc1Cl | · | 1% | · | · | · | · | ·
NNC(=O)C(C(=O)OCc1ccccc1)c1ccccc1 (centres undefined) | · | 1% | · | · | · | · | ·
CCOc1cccc(OCCOc2ccccc2[N+](=O)[O-])c1 | 25% | -6% | -5% | -11% | -12% | ? | -10%

Compound activity: PubChem BioAssay, National Center for Advancing Translational Sciences (NCATS)
